Assay outcomes deposited in PubChem by several laboratories.
PrP UTR inh: inhibition of PrP 5' UTR reporter expression; cell-based PrP 5' UTR mRNA reporter, plate reader; inhibition, % (no concentration beside the values); 340,000 compounds, 0.35% hits; AID 488862; in the data active = inhibition above about 52%
ugtP null kill: compounds lethal to S. aureus RN4220 ugtP deletion mutant; OD600 growth, 16 h; growth inhibition, % (concentration not given with the values); 330,000 compounds, 0.54% hits; AID 1259309; in the data active = growth inhibition above about 68%
Sa RN4220 lethal: S. aureus RN4220 growth inhibition; OD600, 16 h; inhibition, % (concentration not given with the values); 330,000 compounds, 0.33% hits; in the data active = inhibition above about 85%
PfHsp40 rescue: compounds rescuing yeast from Plasmodium falciparum HSP40 toxicity; S. cerevisiae expressing PfHsp40, growth rescue, ATP luminescence; growth rescue, % at 12.5 µM; 340,000 compounds, 0.68% hits; in the data active = growth rescue above about 28%, passing the limit was not always enough;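 note: yeast W303a lacking pdr1 and pdr3 grown in galactose medium; growth measured after three days at 30 °C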
PrPC TRFRET: inhibitors of human cell surface prion protein PrPC. TR-FRET read-out. inhibition, % at 13.8 µM. 370,000 compounds, 0.43% hits. AID 720596; in the data active = inhibition above about 24%
CCHFV vOTU inh: blocks the CCHF virus ovarian tumor domain protease; inhibition, % at 11.5 µM; 370,000 compounds, 0.55% hits; CCHFV vOTU protease, Pep-AMC fluorescence; AID 651958; in the data active = inhibition above about 30%
A number is an active result; ! = not confirmed by another sample. Rows were chosen to be rich in hits. Some 2.1% of all compounds tested hit in one or more screens of this group.

For COc1ccccc1NC(=O)CSc1nnc(-c2ccncc2)n1CC1CCCO1 (stereo unspecified) the results were PrP UTR inh inactive, ugtP null kill inactive, Sa RN4220 lethal inactive, PfHsp40 rescue inactive, PrPC TRFRET inactive and CCHFV vOTU inh inactive.
Screening CC(C)c1nc(CN(C)C(=O)NC(C(=O)NC(Cc2ccccc2)CC(O)C(Cc2ccccc2)NC(=O)OCc2cncs2)C(C)C)cs1 (stereo unspecified) returned ugtP null kill inactive and Sa RN4220 lethal inactive.
`Brc1ccc(-c2ccc(C=NNc3nc4ccccc4[nH]3)o2)cc1` gave ugtP null kill inactive and Sa RN4220 lethal 86.
O=c1c(CO)cc(CO)cc(CO)c1O was read as PrP UTR inh inactive, ugtP null kill inactive, Sa RN4220 lethal inactive, PfHsp40 rescue 422, PrPC TRFRET inactive and CCHFV vOTU inh inactive.
For CCCCCCCN1N=C(C)C(C(=O)c2ccccc2)C1=O (stereo unspecified) the results were PrP UTR inh inactive, ugtP null kill inactive, Sa RN4220 lethal inactive, PfHsp40 rescue 381, PrPC TRFRET inactive and CCHFV vOTU inh inactive.
Screening COc1cccc(-n2nc(C#N)c(Cl)cc2=O)c1 returned PrP UTR inh inactive, ugtP null kill inactive, Sa RN4220 lethal inactive, PfHsp40 rescue 52.4, PrPC TRFRET inactive and CCHFV vOTU inh inactive.
`Cc1cc(NC(=O)Nc2cccc(Cl)c2)n(-c2ccccn2)n1` gave PrP UTR inh inactive, ugtP null kill inactive, Sa RN4220 lethal inactive, PfHsp40 rescue 101, PrPC TRFRET inactive and CCHFV vOTU inh inactive.
For Cc1ccc(O)c(C2=NNC(c3ccc(Cl)cc3)C2)c1 (stereo unspecified) the results were PrP UTR inh inactive, ugtP null kill inactive, Sa RN4220 lethal inactive, PfHsp40 rescue inconclusive, PrPC TRFRET inactive and CCHFV vOTU inh inactive.
Oc1[nH]c2ccc(Br)cc2c1N=NC(=S)Nc1ccc(F)cc1 was read as PrP UTR inh inactive, ugtP null kill 99.7, Sa RN4220 lethal 99.1, PfHsp40 rescue inactive, PrPC TRFRET inactive and CCHFV vOTU inh inactive.
O=S(=O)(c1ccc(F)cc1)N1CCCC1 was read as PrP UTR inh inactive, ugtP null kill inactive, Sa RN4220 lethal inactive, PfHsp40 rescue 37, PrPC TRFRET inactive and CCHFV vOTU inh inactive.
`COc1ccc2nc(NC(=O)c3ccc([N+](=O)[O-])o3)sc2c1` gave PrP UTR inh inactive, ugtP null kill 100, Sa RN4220 lethal inactive, PfHsp40 rescue inactive, PrPC TRFRET inactive and CCHFV vOTU inh inactive.
For N#Cc1ccc(-c2ccc(C3Nc4ccccc4C(=O)N3O)o2)cc1 (stereo unspecified) the results were PrP UTR inh inactive, ugtP null kill inactive, Sa RN4220 lethal inactive, PfHsp40 rescue inactive, PrPC TRFRET inactive and CCHFV vOTU inh inactive.
`CCCCOc1ccc(C(=O)NNC(=S)NC(=O)CC)cc1` gave PrP UTR inh inactive, ugtP null kill 98, Sa RN4220 lethal 94 and PfHsp40 rescue 61.
For O=c1[nH]cc(F)c(=O)[nH]1 the results were PrP UTR inh inactive, PfHsp40 rescue 256!, PrPC TRFRET inactive and CCHFV vOTU inh inactive.
`c1ccc(-c2ncc(-c3ccn[nH]3)s2)cc1` gave PrP UTR inh inactive, ugtP null kill inactive, Sa RN4220 lethal inactive, PfHsp40 rescue 65, PrPC TRFRET inactive and CCHFV vOTU inh inactive.
`Cc1cccc(C=NNC(=O)c2ccc(Cl)cc2)c1O` gave ugtP null kill inactive and Sa RN4220 lethal 93.
`COCCOC(=O)c1[nH]c2c(c1C)C(=O)CC(c1ccco1)C2` (stereo unspecified) gave PrP UTR inh inactive, ugtP null kill inactive, Sa RN4220 lethal inactive, PfHsp40 rescue inactive, PrPC TRFRET inactive and CCHFV vOTU inh inactive.
Screening C#CCOCCOCCOCCNc1nc(N2CCN(C(=O)Cn3cc(CCCN=C(N)N)nn3)CC2)nc(N2CCN(C(=O)C(C(C)C)n3cc(CCO)nn3)CC2)n1 (stereo unspecified) returned ugtP null kill inactive and Sa RN4220 lethal inactive.
For COc1ccc(S(=O)(=O)Nc2ccc3c(c2)C(=O)N(C(C)CO)CC(C)C(CN(C)C(=O)NC2CCCCC2)O3)cc1 (stereo unspecified) the results were ugtP null kill inactive and Sa RN4220 lethal inactive.
Cc1c(C(=O)NCCSCc2cccc(C(F)(F)F)c2)cnn1-c1ccc(F)cc1 was read as PrP UTR inh inactive, ugtP null kill inactive, Sa RN4220 lethal inactive, PfHsp40 rescue 100.8, PrPC TRFRET inactive and CCHFV vOTU inh inactive.
`CCCCCCC(=O)N1CC=CC(c2ccc(OC)cc2)N(Cc2ccc(F)cc2)C(=O)C1` (stereo unspecified) gave ugtP null kill inactive and Sa RN4220 lethal inactive.
For O=C(CN1CC[n+]2c(-c3cccs3)csc21)c1ccc(-c2ccccc2)cc1 the results were PrP UTR inh inactive, ugtP null kill inactive, Sa RN4220 lethal inactive, PfHsp40 rescue 401, PrPC TRFRET inactive and CCHFV vOTU inh inactive.
For COc1ccc(/C=N/Nc2cc(C)nc(-n3nc(C)cc3C)n2)cc1 the results were PrP UTR inh inactive, PfHsp40 rescue 272, PrPC TRFRET inactive and CCHFV vOTU inh inactive.
Screening CCC(C)C1COCCS(=O)(=O)N1Cc1ccc(Br)cc1 (stereo unspecified) returned ugtP null kill inactive and Sa RN4220 lethal inactive.
COc1ccccc1CNC(=O)CC(C)=NNC(=O)COc1ccc(C)cc1Br was read as ugtP null kill inactive and Sa RN4220 lethal inactive.
`Clc1ccc2nc(N3CCCCC3)[nH]c2c1` gave PrP UTR inh inactive, ugtP null kill inactive, Sa RN4220 lethal inactive, PfHsp40 rescue inactive, PrPC TRFRET inactive and CCHFV vOTU inh inactive.
Screening CCOc1ccccc1C1CC(=O)Nc2cc3c(cc21)OCO3 (stereo unspecified) returned PrP UTR inh inactive, ugtP null kill inactive, Sa RN4220 lethal inactive, PfHsp40 rescue inactive, PrPC TRFRET inactive and CCHFV vOTU inh inactive.
Screening C#CCNC(=O)C1=CC(C2CC2)CC(OCCCCO)O1 (stereo unspecified) returned ugtP null kill inactive and Sa RN4220 lethal inactive.
For COc1ccc(NC(=O)c2ccc([N+](=O)[O-])o2)cc1 the results were PrP UTR inh inactive, ugtP null kill inactive, Sa RN4220 lethal inactive, PfHsp40 rescue inactive, PrPC TRFRET inactive and CCHFV vOTU inh inactive.
Screening CCCCCOc1ccc(OC(=O)c2ccncc2)cc1 returned PrP UTR inh inactive, ugtP null kill inactive, Sa RN4220 lethal inactive, PfHsp40 rescue 74, PrPC TRFRET inactive and CCHFV vOTU inh inactive.
Screening CNC(=O)c1ccc(NC(=O)/C=C/c2cccc(F)c2)cc1 returned PrP UTR inh inactive, ugtP null kill inactive, Sa RN4220 lethal inactive, PfHsp40 rescue 114, PrPC TRFRET inactive and CCHFV vOTU inh inactive.
Cc1ccc(N=Cc2cc3c(cc2[N+](=O)[O-])OCO3)cc1[N+](=O)[O-] was read as ugtP null kill inactive, Sa RN4220 lethal inactive, PrPC TRFRET inactive and CCHFV vOTU inh inactive.
`CCCC(O)=C1C(=O)CCCC1=NCCCCCC(=O)O` gave ugtP null kill inactive and Sa RN4220 lethal inactive.
For CCCCNc1c(-c2ccc(-c3ccc(OC)cc3)c(OC)c2)nc2ccccn12 the results were PrP UTR inh inactive, ugtP null kill inactive, Sa RN4220 lethal inactive, PfHsp40 rescue 251, PrPC TRFRET inactive and CCHFV vOTU inh inactive.
For O=C(CC(=O)NC1CCCCC1)NN=Cc1ccc(Cl)cc1 the results were ugtP null kill inactive and Sa RN4220 lethal inactive.
